Assay in all cases: DAPPL (digital affinity profiling via proximity ligation, sequencing); 10 mM Tris-HCl pH 7.5, 50 mM NaCl, 1 mM DTT, 4% glycerol, room temperature, 30 min; GST-TFs on glutathione beads, 16-mer random dsDNA library, 0.1% formaldehyde crosslink after washing; high values mean tight binding
What all share (details): protein: recombinant; tags: N-terminal GST; dsDNA, one strand shown

One assay has as its target T1, ELK1 (Homo sapiens, UniProt P19419 1-428).
T1 sequence: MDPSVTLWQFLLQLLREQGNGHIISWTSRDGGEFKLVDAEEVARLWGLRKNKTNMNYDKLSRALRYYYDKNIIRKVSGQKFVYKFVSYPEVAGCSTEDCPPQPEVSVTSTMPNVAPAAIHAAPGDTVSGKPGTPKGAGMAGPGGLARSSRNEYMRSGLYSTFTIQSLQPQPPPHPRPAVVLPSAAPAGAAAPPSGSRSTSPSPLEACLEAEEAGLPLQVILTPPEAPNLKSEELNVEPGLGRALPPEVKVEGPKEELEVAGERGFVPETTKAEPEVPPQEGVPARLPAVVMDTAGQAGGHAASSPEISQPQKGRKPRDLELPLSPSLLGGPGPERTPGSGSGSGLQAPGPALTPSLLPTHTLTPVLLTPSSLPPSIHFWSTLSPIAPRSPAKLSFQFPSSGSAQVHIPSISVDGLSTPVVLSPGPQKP
A digest of the protocol: (§1)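 Each value of binding signal is a hexamer's read frequency for a factor divided by the same hexamer's frequency in the tag-only sample. Barcoded, bead-captured GST fusions of human transcription factors made in yeast were pooled with that sample and incubated with 200 nmole of a random double-stranded 16-mer DNA library in Tris/NaCl/DTT/glycerol buffer at room temperature for 30 min. Washing, 0.1% formaldehyde crosslinking, proximity ligation, PCR and Illumina NextSeq500 sequencing followed.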

The next assay has as its target T2, GABPA (Homo sapiens, UniProt Q06546 1-454).
T2 sequence: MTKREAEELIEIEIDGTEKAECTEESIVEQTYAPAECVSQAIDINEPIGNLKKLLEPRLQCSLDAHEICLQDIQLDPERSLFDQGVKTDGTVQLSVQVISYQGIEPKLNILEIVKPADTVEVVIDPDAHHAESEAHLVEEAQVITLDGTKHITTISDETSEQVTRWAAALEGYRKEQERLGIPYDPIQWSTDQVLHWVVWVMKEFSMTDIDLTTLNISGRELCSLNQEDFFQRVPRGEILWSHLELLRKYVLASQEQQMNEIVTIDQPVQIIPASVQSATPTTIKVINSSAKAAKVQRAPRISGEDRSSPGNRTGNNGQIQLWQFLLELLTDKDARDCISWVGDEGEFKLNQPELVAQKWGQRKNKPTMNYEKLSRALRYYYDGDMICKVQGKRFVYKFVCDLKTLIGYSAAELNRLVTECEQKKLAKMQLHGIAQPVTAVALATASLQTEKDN
A digest of the protocol: as §1

Another assay deals with T3, ERG (Homo sapiens, UniProt P11308 1-479).
T3 sequence: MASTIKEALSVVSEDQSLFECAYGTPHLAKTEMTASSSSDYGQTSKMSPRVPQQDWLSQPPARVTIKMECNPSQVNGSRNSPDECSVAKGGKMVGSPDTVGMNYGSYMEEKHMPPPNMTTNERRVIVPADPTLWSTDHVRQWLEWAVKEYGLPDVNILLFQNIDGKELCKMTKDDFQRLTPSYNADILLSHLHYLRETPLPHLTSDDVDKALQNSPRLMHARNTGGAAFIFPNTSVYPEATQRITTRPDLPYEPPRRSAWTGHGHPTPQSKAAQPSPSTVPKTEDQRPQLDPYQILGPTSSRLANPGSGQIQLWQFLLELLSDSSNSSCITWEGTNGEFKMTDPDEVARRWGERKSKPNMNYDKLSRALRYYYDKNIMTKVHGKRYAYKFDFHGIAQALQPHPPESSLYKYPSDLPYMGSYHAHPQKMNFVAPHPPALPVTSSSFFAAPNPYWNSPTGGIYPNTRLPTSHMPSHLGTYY
The method, boiled down: as §1

A further assay has as its target ELF1 (Homo sapiens, UniProt P32519 1-619). A digest of the protocol: as §1
The target in the next assay is SPI1 (Homo sapiens, UniProt P17947 1-270). The method, boiled down:
as §1

The target in a further assay is SPIB (Homo sapiens, UniProt Q01892 1-262). A digest of the protocol: as §1
SPIB, sequence (Q01892 whole entry): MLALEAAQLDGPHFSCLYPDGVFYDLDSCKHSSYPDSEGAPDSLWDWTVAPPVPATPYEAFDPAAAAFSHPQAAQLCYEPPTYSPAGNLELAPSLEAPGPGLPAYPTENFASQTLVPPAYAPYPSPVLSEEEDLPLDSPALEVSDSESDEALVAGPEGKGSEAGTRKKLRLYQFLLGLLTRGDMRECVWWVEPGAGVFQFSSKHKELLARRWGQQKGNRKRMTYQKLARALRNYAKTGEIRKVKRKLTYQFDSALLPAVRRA
For a further assay, the target named is T4, SPIC (Homo sapiens, UniProt Q8N5J4 1-248).
T4 sequence: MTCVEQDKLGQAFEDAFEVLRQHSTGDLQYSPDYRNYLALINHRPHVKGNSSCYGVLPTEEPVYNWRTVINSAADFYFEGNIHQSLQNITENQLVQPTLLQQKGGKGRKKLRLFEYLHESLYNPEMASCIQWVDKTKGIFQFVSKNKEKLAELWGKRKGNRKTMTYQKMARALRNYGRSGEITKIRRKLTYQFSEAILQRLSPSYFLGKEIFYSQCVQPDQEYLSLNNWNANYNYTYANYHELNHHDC
The method, boiled down: as §1

The target in a further assay is ELF4 (Homo sapiens, UniProt Q99607 1-663). The method, boiled down: as §1
ELF4, sequence (Q99607 whole entry): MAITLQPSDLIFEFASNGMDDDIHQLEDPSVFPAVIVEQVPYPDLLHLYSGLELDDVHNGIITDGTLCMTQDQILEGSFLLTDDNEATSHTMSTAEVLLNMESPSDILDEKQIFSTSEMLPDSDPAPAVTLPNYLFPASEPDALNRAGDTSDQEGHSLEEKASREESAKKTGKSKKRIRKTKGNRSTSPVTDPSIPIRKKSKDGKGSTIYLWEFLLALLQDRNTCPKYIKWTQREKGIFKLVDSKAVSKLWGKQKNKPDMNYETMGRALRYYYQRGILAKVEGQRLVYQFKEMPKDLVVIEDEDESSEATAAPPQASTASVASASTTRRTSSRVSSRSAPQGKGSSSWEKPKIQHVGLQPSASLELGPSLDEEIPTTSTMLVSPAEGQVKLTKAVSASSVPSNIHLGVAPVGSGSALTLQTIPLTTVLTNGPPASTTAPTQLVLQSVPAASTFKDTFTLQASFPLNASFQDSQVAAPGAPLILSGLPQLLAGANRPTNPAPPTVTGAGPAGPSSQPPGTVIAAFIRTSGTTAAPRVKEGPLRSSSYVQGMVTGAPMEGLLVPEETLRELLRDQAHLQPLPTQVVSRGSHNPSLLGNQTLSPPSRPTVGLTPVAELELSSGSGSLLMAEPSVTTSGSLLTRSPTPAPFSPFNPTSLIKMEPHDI
A further assay addresses T5, ELK4 (Homo sapiens, UniProt P28324-2 1-405).
T5 sequence: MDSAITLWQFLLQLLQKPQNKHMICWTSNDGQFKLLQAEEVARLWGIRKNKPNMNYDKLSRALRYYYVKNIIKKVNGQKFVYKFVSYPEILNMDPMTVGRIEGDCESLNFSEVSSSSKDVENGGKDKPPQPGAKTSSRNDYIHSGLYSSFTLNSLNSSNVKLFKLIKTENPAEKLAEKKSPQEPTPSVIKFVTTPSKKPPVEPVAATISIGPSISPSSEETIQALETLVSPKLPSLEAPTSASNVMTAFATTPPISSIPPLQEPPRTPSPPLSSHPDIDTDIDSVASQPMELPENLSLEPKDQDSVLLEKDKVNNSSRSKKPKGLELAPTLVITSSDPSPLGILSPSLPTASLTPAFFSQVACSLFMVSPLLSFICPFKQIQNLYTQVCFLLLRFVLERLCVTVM
The method, boiled down:
as §1

A further assay deals with T6, ELF3 (Homo sapiens, UniProt P78545 1-371).
T6 sequence: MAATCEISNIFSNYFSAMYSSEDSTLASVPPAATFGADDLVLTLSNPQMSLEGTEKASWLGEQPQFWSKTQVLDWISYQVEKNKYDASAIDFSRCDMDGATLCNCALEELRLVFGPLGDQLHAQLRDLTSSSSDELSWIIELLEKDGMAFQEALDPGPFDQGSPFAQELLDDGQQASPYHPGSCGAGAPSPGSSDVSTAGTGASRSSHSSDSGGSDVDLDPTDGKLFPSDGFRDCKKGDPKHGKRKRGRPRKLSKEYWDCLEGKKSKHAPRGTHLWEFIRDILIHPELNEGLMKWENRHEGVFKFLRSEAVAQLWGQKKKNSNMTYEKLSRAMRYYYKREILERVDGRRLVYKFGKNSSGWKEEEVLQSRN
A digest of the protocol:
as §1

A further assay deals with ETV1 (Homo sapiens, UniProt P50549 1-477). A digest of the protocol:
as §1

The next assay deals with T7, ERF (Homo sapiens, UniProt P50548 1-548).
T7 sequence: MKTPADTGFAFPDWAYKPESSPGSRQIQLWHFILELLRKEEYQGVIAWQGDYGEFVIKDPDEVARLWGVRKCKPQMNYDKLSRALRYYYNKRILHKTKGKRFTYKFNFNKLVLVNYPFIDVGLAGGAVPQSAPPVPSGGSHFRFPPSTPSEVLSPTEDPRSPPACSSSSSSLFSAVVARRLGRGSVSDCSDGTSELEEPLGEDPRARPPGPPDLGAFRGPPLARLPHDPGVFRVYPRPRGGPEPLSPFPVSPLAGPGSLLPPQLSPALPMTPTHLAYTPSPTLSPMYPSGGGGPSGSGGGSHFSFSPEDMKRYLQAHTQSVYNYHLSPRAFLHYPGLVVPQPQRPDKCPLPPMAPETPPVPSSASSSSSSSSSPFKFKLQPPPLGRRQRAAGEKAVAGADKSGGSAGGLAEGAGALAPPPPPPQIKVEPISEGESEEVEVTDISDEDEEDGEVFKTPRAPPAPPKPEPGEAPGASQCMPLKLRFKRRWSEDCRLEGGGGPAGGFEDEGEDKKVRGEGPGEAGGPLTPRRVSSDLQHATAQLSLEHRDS
The method, boiled down: as §1

The target in a further assay is T8, ETV3L (Homo sapiens, UniProt Q6ZN32 1-361).
T8 sequence: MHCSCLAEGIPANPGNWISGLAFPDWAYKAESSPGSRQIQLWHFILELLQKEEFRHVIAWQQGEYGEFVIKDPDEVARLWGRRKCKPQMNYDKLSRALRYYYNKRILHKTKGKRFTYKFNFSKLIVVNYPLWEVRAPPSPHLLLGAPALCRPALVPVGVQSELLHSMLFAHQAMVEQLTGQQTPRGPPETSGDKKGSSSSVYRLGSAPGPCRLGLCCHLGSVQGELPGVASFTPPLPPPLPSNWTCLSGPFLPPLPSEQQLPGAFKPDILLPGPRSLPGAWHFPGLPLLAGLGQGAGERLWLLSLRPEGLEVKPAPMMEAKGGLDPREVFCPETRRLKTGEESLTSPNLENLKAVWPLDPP
A digest of the protocol:
as §1

The next assay concerns the target T9, ETS2 (Homo sapiens, UniProt P15036 1-469).
T9 sequence: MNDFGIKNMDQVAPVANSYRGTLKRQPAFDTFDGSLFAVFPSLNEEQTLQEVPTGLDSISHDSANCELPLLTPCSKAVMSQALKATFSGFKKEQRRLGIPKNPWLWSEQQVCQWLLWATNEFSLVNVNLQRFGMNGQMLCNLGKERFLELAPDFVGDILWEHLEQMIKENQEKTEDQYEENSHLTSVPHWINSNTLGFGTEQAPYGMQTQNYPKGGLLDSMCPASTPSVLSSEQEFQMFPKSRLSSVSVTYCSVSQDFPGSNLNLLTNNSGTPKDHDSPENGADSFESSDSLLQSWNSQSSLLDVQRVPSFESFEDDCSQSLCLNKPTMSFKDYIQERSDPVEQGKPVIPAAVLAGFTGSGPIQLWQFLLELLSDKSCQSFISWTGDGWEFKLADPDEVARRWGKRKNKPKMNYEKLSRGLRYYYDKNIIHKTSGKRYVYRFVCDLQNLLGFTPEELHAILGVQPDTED
The method, boiled down: as §1

A further assay addresses T10, ETV7 (Homo sapiens, UniProt Q9Y603 1-341).
T10 sequence: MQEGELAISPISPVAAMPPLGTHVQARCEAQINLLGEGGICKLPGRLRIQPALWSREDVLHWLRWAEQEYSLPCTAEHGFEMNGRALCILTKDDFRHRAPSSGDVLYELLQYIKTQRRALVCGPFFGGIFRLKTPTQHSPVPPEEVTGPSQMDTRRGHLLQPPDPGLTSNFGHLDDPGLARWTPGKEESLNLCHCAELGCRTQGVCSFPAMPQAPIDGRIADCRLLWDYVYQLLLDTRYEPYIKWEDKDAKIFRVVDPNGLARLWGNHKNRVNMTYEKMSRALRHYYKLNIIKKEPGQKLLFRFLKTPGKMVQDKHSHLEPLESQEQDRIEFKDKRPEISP
The method, boiled down: as §1

The target of another assay is T11, ETV3 (Homo sapiens, UniProt P41162-2 1-143).
T11 sequence: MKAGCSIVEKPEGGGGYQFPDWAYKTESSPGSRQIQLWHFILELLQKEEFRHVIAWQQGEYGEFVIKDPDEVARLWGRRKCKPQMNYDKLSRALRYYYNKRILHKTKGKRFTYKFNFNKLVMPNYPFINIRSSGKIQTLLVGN
A digest of the protocol:
as §1

For another assay, the target named is ETV6 (Homo sapiens, UniProt P41212 1-452). A digest of the protocol:
as §1

The source of these data is publication PMC7862700, “An all-to-all approach to the identification of sequence-specific readers for epigenetic DNA modifications on cytosine”.

ETV6, sequence (P41212 whole entry): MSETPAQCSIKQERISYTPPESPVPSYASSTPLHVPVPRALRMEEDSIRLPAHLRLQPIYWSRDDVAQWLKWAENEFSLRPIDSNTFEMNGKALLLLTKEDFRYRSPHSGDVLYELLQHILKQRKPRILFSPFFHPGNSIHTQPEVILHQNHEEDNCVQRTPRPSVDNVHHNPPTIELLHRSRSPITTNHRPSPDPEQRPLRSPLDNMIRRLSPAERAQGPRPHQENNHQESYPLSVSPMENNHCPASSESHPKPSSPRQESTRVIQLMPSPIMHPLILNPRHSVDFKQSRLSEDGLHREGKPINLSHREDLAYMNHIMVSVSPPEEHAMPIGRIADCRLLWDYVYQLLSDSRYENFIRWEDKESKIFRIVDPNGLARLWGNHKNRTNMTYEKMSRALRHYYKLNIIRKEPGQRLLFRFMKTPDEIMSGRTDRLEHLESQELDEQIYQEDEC
ETV1, sequence (P50549 whole entry): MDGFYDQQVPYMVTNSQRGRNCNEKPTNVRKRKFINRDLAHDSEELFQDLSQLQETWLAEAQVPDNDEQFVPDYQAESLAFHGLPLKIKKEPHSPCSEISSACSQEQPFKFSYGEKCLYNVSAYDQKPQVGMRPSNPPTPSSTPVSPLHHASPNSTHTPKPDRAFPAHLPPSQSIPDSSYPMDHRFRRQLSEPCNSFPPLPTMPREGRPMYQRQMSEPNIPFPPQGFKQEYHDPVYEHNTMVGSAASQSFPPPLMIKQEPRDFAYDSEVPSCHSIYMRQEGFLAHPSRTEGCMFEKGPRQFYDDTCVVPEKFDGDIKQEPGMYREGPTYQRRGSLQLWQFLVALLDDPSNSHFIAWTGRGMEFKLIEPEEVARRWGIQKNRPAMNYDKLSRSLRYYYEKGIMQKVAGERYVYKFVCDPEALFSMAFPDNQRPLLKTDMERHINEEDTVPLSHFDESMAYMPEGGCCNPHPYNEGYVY
ELF1, sequence (P32519 whole entry): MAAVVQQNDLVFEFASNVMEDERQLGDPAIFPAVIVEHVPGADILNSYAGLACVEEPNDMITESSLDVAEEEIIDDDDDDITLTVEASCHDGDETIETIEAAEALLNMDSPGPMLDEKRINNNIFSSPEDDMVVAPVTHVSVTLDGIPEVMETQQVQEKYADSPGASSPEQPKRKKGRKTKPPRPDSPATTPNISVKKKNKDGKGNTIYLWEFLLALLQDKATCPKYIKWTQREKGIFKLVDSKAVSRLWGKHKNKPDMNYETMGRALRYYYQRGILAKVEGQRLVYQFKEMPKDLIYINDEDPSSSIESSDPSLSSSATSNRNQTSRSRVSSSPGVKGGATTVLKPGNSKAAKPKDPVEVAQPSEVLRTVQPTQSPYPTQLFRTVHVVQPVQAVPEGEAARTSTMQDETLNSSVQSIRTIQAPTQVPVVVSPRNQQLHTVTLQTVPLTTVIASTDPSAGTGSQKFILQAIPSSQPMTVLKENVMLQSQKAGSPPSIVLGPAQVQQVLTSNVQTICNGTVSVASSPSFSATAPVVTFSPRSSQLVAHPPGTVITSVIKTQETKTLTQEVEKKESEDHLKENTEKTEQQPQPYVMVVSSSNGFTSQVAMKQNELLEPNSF

Take TCAATC: the binding signal is 1.08 fold enrichment (6-mer frequency, TF over GST control) with ELK1; 1.13 fold enrichment (6-mer frequency, TF over GST control) with GABPA; 1.04 fold enrichment (6-mer frequency, TF over GST control) with ERG; 1.07 fold enrichment (6-mer frequency, TF over GST control) with ELF1; 1.06 fold enrichment (6-mer frequency, TF over GST control) in the assay with SPI1; 1.04 fold enrichment (6-mer frequency, TF over GST control) with SPIB. Also, the binding signal with SPIC was 1.1 fold enrichment (6-mer frequency, TF over GST control); with ELF4, 1.06 fold enrichment (6-mer frequency, TF over GST control); with ELK4 it was 1.03 fold enrichment (6-mer frequency, TF over GST control); in the assay with ELF3, 1.09 fold enrichment (6-mer frequency, TF over GST control); with ETV1, 1.04 fold enrichment (6-mer frequency, TF over GST control); with ERF, 1.09 fold enrichment (6-mer frequency, TF over GST control). Further, the binding signal was 1.05 fold enrichment (6-mer frequency, TF over GST control) in the assay with ETV3L; 1.04 fold enrichment (6-mer frequency, TF over GST control) in the assay with ETS2; 1.01 fold enrichment (6-mer frequency, TF over GST control) with ETV7; 1.01 fold enrichment (6-mer frequency, TF over GST control) with ETV3; 1.06 fold enrichment (6-mer frequency, TF over GST control) in the assay with ETV6.
